GLP-1R agonist = qHTS of GLP-1 Receptor Agonists; Glucagon-like peptide 1 receptor (Homo sapiens), P43220; HEK293 GLP-1R CRE-luciferase, luminescence, 4-6 h; cells express a hypersensitive GLP-1R form; Potency, µM (highest dose often 45.6 µM), most hits filed as activators; actives 0.007% (n = 380,000); AID 624172, 2012
Target sequence (P43220 whole entry, looked up): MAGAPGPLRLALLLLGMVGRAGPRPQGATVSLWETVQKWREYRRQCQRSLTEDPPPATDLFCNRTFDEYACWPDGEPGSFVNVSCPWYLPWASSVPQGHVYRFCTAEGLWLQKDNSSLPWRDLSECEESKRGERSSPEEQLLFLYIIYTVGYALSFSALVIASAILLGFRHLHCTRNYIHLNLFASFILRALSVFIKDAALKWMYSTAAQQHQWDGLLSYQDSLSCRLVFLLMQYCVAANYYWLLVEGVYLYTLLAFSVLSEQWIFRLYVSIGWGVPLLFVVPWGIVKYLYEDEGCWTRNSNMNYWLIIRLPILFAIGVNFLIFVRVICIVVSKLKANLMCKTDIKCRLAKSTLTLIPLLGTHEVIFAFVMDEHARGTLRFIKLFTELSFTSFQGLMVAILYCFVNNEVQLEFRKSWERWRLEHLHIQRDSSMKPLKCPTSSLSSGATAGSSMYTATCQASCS
GLP1R cytotox = qHTS of GLP-1 Receptor Inverse Agonists: Cytotox Screen | HEK293 cAMP-luciferase reporter cells, luminescence, 24 h | Potency, µM (doses to about 38.3 µM), usual class: inhibitors | actives 0.13% (n = 410,000) | AID 624418, 2012;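 further: loss of luciferase light is scored as toxicity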
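Cells in DMEM/10% Nu serum/1% pen-strep, 1536-well format. Pre-incubated 12 h, dosed with 23 nL compound, incubated a further 24 h. Luciferase detection, 12 min at room temp, luminescence.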
GLP1R inv ag = qHTS of GLP-1 Receptor Inverse Agonists (Inhibition Mode); HEK293 GLP-1R CRE-luciferase, luminescence, 24 h; GLP-1R form is constitutively active; Potency, µM (titrated, usually from 38.3 µM), most hits filed as inhibitors; actives 1.6% (n = 410,000); AID 624417, 2012; further: nearly all actives have a fitted effect of over 55% in size
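Luminescence readout: a drop in cAMP-driven luciferase signal flags inverse agonism at a constitutively active GLP-1R stably expressed in HEK293. Compound exposure lasted 24 hr at 37 deg C, 5% CO2.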
CCT chaperon mod = High-Throughput Screening for Modulators of Cytosolic Chaperonin Activity. AID 651819, 2012. purified chaperonin ATPase assay, HTRF ADP detection, 30 min. actives 0.3% (n = 360,000). activity change, % (test concentration not listed), hits read low; in the data active means activity change below about -30%
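First, chaperonin was dispensed at 40 nM or 20 nM final depending on batch activity. Next, compounds were pinned at 76 uM and ATP added at 10 uM. After 30 min at 37 °C, ADP detection reagents ran 30 min at ambient temperature.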
MmCpn inh = Inhibitors of TCP-1 ring complex (TRiC) of Methanococcus maripaludis (MmCpn): qHTS; Chaperonin Mm-Cpn (Methanococcus maripaludis); purified Mm-Cpn ATPase, ADP Transcreener TR-FRET; Potency, µM (series often up to 76.9 µM), most hits filed as inhibitors; actives 0.031% (n = 330,000); AID 504842, 2011; further: nearly all actives have a fitted effect of over 80% in size
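25 nM Mm-CPN + cpd, 10 min 37°C; + 10 uM ATP, 30 min 37°C; buffer 30 mM Tris pH 7.4, 100 mM KCl, 5 mM MgCl2, 1 mM DTT; Transcreener ADP HTRF detection 30 min RT.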
uPA surface inh = qHTS for Inhibitors of Cell Surface uPA Generation; Potency, µM (titrated, usually from 38.3 µM), actives largely listed as inhibitors; cell surface uPA generation assay, qHTS; actives 0.31% (n = 330,000); active means well fitted inhibition curve with a large enough effect; inconclusive means small, poorly fitted or top-dose-only effect; inactive means no such curve, though single readings can be large or run the other way; tested in mouse RAW 264.7 cells; further: nearly all actives have a fitted effect of over 55% in size
Numbers stand for hits; - = inactive; ? = inconclusive; . = not tested or not shown. Sampled rows, rich in hits. Any-hit rate of the full collection: about 2.2%. Unless noted, the call rests on the fitted dose curve; in most records, active means well fitted curve in the direction sought with a large enough effect; inconclusive means small, poorly fitted or top-dose-only effect, or another doubt; inactive means no such curve, though single readings can be large; an effect the other way counts as inactive or inconclusive.

SMILES | GLP-1R agonist | GLP1R cytotox | GLP1R inv ag | CCT chaperon mod | MmCpn inh | uPA surface inh
CC1(C)CC(=O)C(N=Nc2cc(Cl)c(Cl)c(Cl)c2)=C(O)C1 | - | - | - | - | - | -
CC1Cc2ccccc2N1C(=O)CNCCCN(C)C (centres undefined) | - | - | ? | - | - | -
Cc1ccc(CSc2nc3ccncc3[nH]2)cc1 | - | - | ? | - | - | -
Cc1cccc(OCc2nc(C#N)c(NCc3ccc4c(c3)OCO4)o2)c1 | - | - | 11.2µM | - | - | -
COC(=O)c1sc(S(=O)(=O)N2CCN(c3ccc(OC)cc3)CC2)c(C(=O)OC)c1C | - | - | - | - | - | .
Cc1cc(C)c2nc(N(CCCN(C)C)C(=O)C3=COCCO3)sc2c1 | - | ? | 4.5µM | - | - | -
Cc1ccc2c(c1)C(=O)C(=O)N2Cc1ccc(C(F)(F)F)cc1 | - | - | - | - | - | 3.5µM
CC1(C)CC2CC(C)(CN2S(=O)(=O)c2cccc(C(N)=O)c2)C1 (centres undefined) | - | - | - | - | - | -
COc1ccc(N2C(=O)CS(=O)(=O)C23C(=O)N(Cc2ccccc2F)c2ccccc23)cc1Cl (centres undefined) | - | - | - | . | . | .
CC(C)(C)C(=O)NC(Nc1cccc2cccnc12)C(Cl)(Cl)Cl (centres undefined) | - | - | 5.01µM | - | - | -
COc1ccc(N2CCN(C(c3ccc(F)cc3)c3sc4nc(-c5ccco5)nn4c3O)CC2)cc1 (centres undefined) | . | - | - | . | . | .
Cc1cc(NS(=O)(=O)c2ccc(NC(=O)COc3ccc(C#N)cc3)cc2)nc(C)n1 | - | - | - | -31.7 | - | -
CNc1nc(-c2ccc3c(c2)CCN3C(=O)c2ccc(F)cc2)cs1 | - | - | - | - | - | -
CN1CCN(CCC(=O)N2c3ccccc3Sc3ccc(Cl)cc32)CC1 | - | ? | ? | - | - | -
CC(Oc1ccc(Cl)cc1C(N)=O)C(=O)N1CCc2ccccc21 (centres undefined) | - | - | - | - | - | -
Fc1ccc(COc2ccc(Br)cc2CNCc2ccncc2)cc1 | - | - | ? | - | - | .
COc1cccc(N2C(=O)C(CC(=O)Nc3ccc(F)cc3)N(CCC3=CCCCC3)C2=O)c1 (centres undefined) | . | ? | 10µM | . | . | .
Cc1ccc(S(=O)(=O)N2CCC(C(=O)NCc3ccccc3CN3CCCC3)CC2)cc1C | - | - | 4.5µM | - | - | -
O=C(NC1CCCc2c1cnn2-c1ccccc1F)c1ccccc1N1CCOCC1 (centres undefined) | - | - | 7.9µM | - | - | -
CC(On1c(-c2ccccc2)nc2ccc(Cl)cc21)C(=O)O (centres undefined) | - | - | - | - | - | -
Nc1nc(N)c2cc(Sc3ccc(Cl)cc3)ccc2n1 | - | ? | ? | - | . | .
CC(C)c1ccc(NC(=O)c2cc3c(=O)[nH]c4ccccc4c3n2C)cc1 | - | - | - | . | . | .
CNc1nc(SCc2ccc(C)cc2)nc2c1CCCC2 | - | - | ? | - | - | -
Cc1cc(C)c(NC(=O)Cn2c(=O)nc(-c3ccccc3)c3cc(Cl)ccc32)c(C)c1 | . | - | - | . | . | .
CN1CCN(CCOC2Cc3ccccc3Sc3ccc(Cl)cc32)CC1 (centres undefined) | - | ? | 8.91µM | - | - | -
SMILES | GLP-1R agonist | GLP1R cytotox | GLP1R inv ag | CCT chaperon mod | MmCpn inh | uPA surface inh
CCCCc1nn2c(=O)cc(COC(=O)c3cccc(NC(=O)CCc4ccccc4)c3)nc2s1 | . | - | - | . | . | .
CC(=O)n1cc(N(C(=O)CCl)c2ccc(Cl)cc2)c2ccccc21 | - | ? | 11µM | - | - | ?
Cc1cc(C)cc(NS(=O)(=O)c2ccc3c(c2)NC(=O)C(C)S3)c1 (centres undefined) | . | - | - | . | . | .
Cc1ccc(C(=O)NCCSc2c(C)[nH]c3ccccc23)cc1[N+](=O)[O-] | - | - | 10µM | - | - | -
O=C(Nc1ccc(F)c(F)c1)c1cc(S(=O)(=O)NC2CCCC2)ccc1F | . | - | 10µM | . | . | .
ON=C1c2cc(OCCN3CCCCC3)ccc2-c2ccc(OCCN3CCCCC3)cc21 | - | 3.5µM | 13µM | - | - | -
CC(C)Cc1ccc(C(C)C(N)=Nc2ccc(O)cc2)cc1 (centres undefined) | - | ? | 13µM | - | . | -
C/C(=N\NC(=S)NCc1ccccc1)c1cccc(Br)c1 | - | ? | 8.91µM | - | - | -
Cc1cccc(OCC(=O)Nc2ccc(Cl)c(-c3nc4ncccc4o3)c2)c1C | - | - | - | . | . | .
O=[N+]([O-])c1ccc(/C=N\NS(=O)(=O)c2ccc(F)cc2)o1 | - | - | - | - | - | 8.9µM
COc1ccc(C=O)cc1CN1CCCN(Cc2ccc(Cl)cc2)S1(=O)=O | - | - | 7.08µM | - | - | -
CCOC(=O)Cn1nnnc1CN(Cc1cccs1)Cc1cc2cc(C)ccc2[nH]c1=O | - | - | - | -31 | - | .
Cc1ccc2cccc(NC(=O)c3ccc(-c4cccc(Cl)c4Cl)o3)c2n1 | - | - | - | . | . | .
N#CNC(=Nc1ccccc1)SCc1ccc(C(=O)O)cc1 | - | - | - | - | - | -
O=C(NC1CCS(=O)(=O)C1)C1CCCC1 (centres undefined) | - | - | - | - | - | -
Cc1ccc(N(CC(=O)Nc2ccc(Cl)cc2)S(=O)(=O)c2cccc3nonc23)cc1 | - | - | 10µM | . | . | .
O=C(OC1CCCCC1)c1ccc(NC(=O)C2CCCCC2)cc1 | - | - | 2.51µM | - | - | -
COc1cc(CN2CC(=O)N(c3ccc(C)c(Cl)c3)C2=S)cc(OC)c1OC | - | - | 8.9µM | - | - | -
Cc1ccc2c(=O)cc(C(=O)Nc3c(C(=O)c4ccc(F)cc4)oc4ccccc34)oc2c1C | . | - | - | . | . | .
CCCCCCCC(=O)CC[C@H]1[C@@H](C/C=C/CCCC(=O)OC(C)C)[C@@H](O)C[C@H]1O | - | . | . | . | . | .
C/C(=N\NC(=S)NCc1ccccc1)c1ccc2ccccc2c1 | - | 2.82µM | ? | - | - | -
Cc1onc(-c2ccc3c(c2)OCO3)c1-c1ccc2[nH]ccc2c1 | - | ? | 8.9µM | - | - | ?
Cc1c(C(=O)OCC2CCCCC2)[nH]c2c1C(=O)CC(c1ccccc1Cl)C2 (centres undefined) | . | - | - | . | . | .

Screening data (PubChem)
